Assay in all cases: PBM binding z-score (relative to random genomic background probes); higher = stronger binding; sequences stand for … in GC…GCGATTGACAGCGTAGAATGAAGG
Experiment [1] concerns FXR:RXRa (NR concentration 270 nM, RXRa partner concentration 90 nM). In a few lines:
(§1)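 Binding z-scores were set against random background probes. The data came from custom Agilent 4×180K protein-binding microarrays carrying double-stranded probes with 34-nt variable regions, incubated 1 h with ligand-free nuclear receptor dimers. Partner-specific antibodies detected binding, and scanned fluorescence was regression-normalized.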

The subject of experiment [2] is LXRa:RXRa (NR concentration 270 nM, RXRa partner concentration 90 nM). In a few lines: as §1
The test system of experiment [3] is LXRa homodimer (NR concentration 270 nM). In a few lines:
as §1

The test system of experiment [4] is LXRb:RXRa (NR concentration 270 nM, RXRa partner concentration 90 nM). In a few lines:
as §1

Experiment [5] deals with LXRb homodimer (NR concentration 270 nM). In a few lines:
as §1

Experiment [6] deals with PPARa:RXRa (NR concentration 270 nM, RXRa partner concentration 90 nM). An outline of the steps:
as §1

In experiment [7] the test system is PPARg:RXRa (NR concentration 180 nM, RXRa partner concentration 90 nM). In a few lines: as §1
Experiment [8] concerns PPARg:RXRa 270nM:90nM, anti-RXR (NR concentration 270 nM, RXRa partner concentration 90 nM). An outline of the steps:
as §1

Experiment [9] concerns PPARg:RXRa 30nM:10nM, anti-RXR (NR concentration 30 nM, RXRa partner concentration 10 nM). An outline of the steps: as §1
Experiment [10] has as its system PPARg:RXRa 90nM:30nM, anti-RXR (NR concentration 90 nM, RXRa partner concentration 30 nM). An outline of the steps: as §1
The subject of experiment [11] is PPARg:RXRa DBDmut IVT, anti-RXR (DBD mutation: RXRa K156A/R161A, NR concentration 270 nM, RXRa partner concentration 90 nM). In a few lines: as §1
Experiment [12] deals with PPARg:RXRa IVT, anti-PPARg (NR concentration 270 nM, RXRa partner concentration 90 nM). An outline of the steps: as §1
In experiment [13] the test system is PPARg DBDmut:RXRa IVT, anti-PPARg (DBD mutation: PPARg1 K132A/R137A, NR concentration 270 nM, RXRa partner concentration 90 nM). In a few lines:
as §1

The test system of experiment [14] is PPARg DBDmut IVT, anti-PPARg (DBD mutation: PPARg1 K132A/R137A, NR concentration 270 nM). In a few lines: as §1
In experiment [15] the test system is PPARg homodimer (NR concentration 180 nM). In a few lines:
as §1

The subject of experiment [16] is PXR:RXRa (NR concentration 270 nM, RXRa partner concentration 90 nM). In a few lines:
as §1

In experiment [17] the test system is PXR homodimer (NR concentration 270 nM). In a few lines:
as §1

In experiment [18] the test system is RARa:RXR (NR concentration 270 nM, RXRa partner concentration 90 nM). An outline of the steps: as §1
Experiment [19] deals with RARa homodimer (NR concentration 270 nM). An outline of the steps: as §1
In experiment [20] the test system is RARb:RXRa (NR concentration 270 nM, RXRa partner concentration 90 nM). An outline of the steps:
as §1

These results are taken from the supplement of paper PMC6555819.

CCTGCTGGGCCAAAGGTCATTGATTCCAATGCTC: the PBM binding z-score in experiment [1] came out at 5.24; in experiment [2] it was 5.14; in experiment [3], 3.92; in experiment [4] it was 4.66; in [5] it was 0.872; in [6], 5.78. The PBM binding z-score in experiment [7] stood at 9.98; in experiment [8], 8.99; in [9], 8.27; in [10], 9.45; in experiment [11], 1.56; in experiment [12], 4.42. Further, the PBM binding z-score in [13] is -0.0348; in experiment [14] it was 0.037; in experiment [15] it was 3.9; in [16] it was 5.43; in [17], 1.15; in experiment [18], 6.18. The PBM binding z-score in [19] is 0.602; in experiment [20], 4.63.

As to TGAATGAGGCTATAAGATCAGGGAACGTTGCAAA, the PBM binding z-score was -0.518 in experiment [1]; -0.611 in [2]; -0.669 in [3]; -0.726 in experiment [4]; -0.998 in [5]; -0.176 in experiment [6]. For the same sequence, the PBM binding z-score in [7] is 0.387; in [8] it was 0.203; in experiment [9], 0.0907; in experiment [10], -0.0194; in [11], -0.531; in [12], -0.142. Also, the PBM binding z-score is 0.314 in experiment [13]; 0.0126 in [14]; -0.853 in experiment [15]; -0.467 in [16]; -0.512 in experiment [17]; -0.215 in experiment [18]. For the same sequence, the PBM binding z-score in experiment [19] was -0.382; in experiment [20] it was -0.0944.

For the sequence CCTTACGGGTCACGAGGATATAGCACGACGAGCG, the PBM binding z-score was 6.44 in experiment [1]; 4.11 in experiment [2]; 0.0313 in [3]; 3.62 in [4]; -0.175 in experiment [5]; 5.81 in experiment [6]. Besides, the PBM binding z-score was 6.65 in [7]; 6.23 in experiment [8]; 2.94 in [9]; 4.99 in experiment [10]; 3.74 in experiment [11]; 4.93 in experiment [12]. Moreover, the PBM binding z-score was 1.1 in experiment [13]; 0.884 in [14]; 2.13 in experiment [15]; 3.42 in [16]; -0.093 in [17]; 4.41 in [18]. For the same sequence, the PBM binding z-score in experiment [19] amounted to 1.37; in [20], 4.59.

Turning to CAGCCTAGGTCATGGCCAGTATAGGAGGAACGTT, the PBM binding z-score is 4.47 in experiment [1]; 3.18 in experiment [2]; -0.187 in [3]; 1.92 in experiment [4]; -0.552 in experiment [5]; 3.81 in [6]. Further, the PBM binding z-score is 2.34 in experiment [7]; 2.86 in experiment [8]; 0.578 in [9]; 1.71 in [10]; 2.64 in [11]; 2.68 in experiment [12]. Further, the PBM binding z-score was -0.045 in experiment [13]; -0.826 in experiment [14]; 1.72 in experiment [15]; 1.53 in [16]; -0.702 in experiment [17]; 2.45 in experiment [18]. Further, the values for the PBM binding z-score in [19] and in experiment [20] were 0.132 and 3.99, respectively.

ACTATGAGTTGACTTAGGGCAACCGATACGACGC: the PBM binding z-score in experiment [1] is 0.53; in experiment [2], 0.591; in [3], 0.2; in [4], 0.365; in [5], 0.578; in experiment [6] it was 0.327. Moreover, the PBM binding z-score stood at 1.08 in [7]; 0.524 in experiment [8]; 0.371 in experiment [9]; 0.418 in [10]; 0.0745 in [11]; 0.378 in experiment [12]. The PBM binding z-score turned out to be 0.38 in experiment [13]; 1.61 in experiment [14]; 0.141 in [15]; 0.608 in [16]; 0.888 in [17]; 1.09 in experiment [18]. Besides, the figures for the PBM binding z-score in experiment [19] and in experiment [20] were 0.486 and 0.974, respectively.

Take CCTTACGGGTCACTGACAAGTTATAGCATTTGGA: the PBM binding z-score in experiment [1] was 5.46; in [2], 3.31; in experiment [3], 0.0997; in experiment [4] it was 3.2; in experiment [5], 0.134; in [6], 4.9. Besides, the PBM binding z-score in [7] turned out to be 4.26; in experiment [8] it was 4.4; in experiment [9], 1.41; in experiment [10] it was 3.45; in experiment [11], 3.61; in experiment [12], 3.76. In addition, the PBM binding z-score in experiment [13] is 0.661; in experiment [14], 0.743; in experiment [15], 2.03; in [16] it was 2.77; in experiment [17], -0.0294; in experiment [18], 3.98. Besides, the PBM binding z-score was 1.19 in experiment [19] and 3.81 in experiment [20].

For the sequence TGTCAAAGTTGAAAGGTAACGTAAGTATCCACAC, the PBM binding z-score is 1.27 in experiment [1]; 1.12 in [2]; -0.229 in [3]; 1.38 in experiment [4]; -0.452 in [5]; 3.49 in experiment [6]. Further, the PBM binding z-score is 5.4 in experiment [7]; 5.19 in experiment [8]; 2.72 in experiment [9]; 4.73 in [10]; -0.206 in experiment [11]; 3.18 in [12]. Moreover, the PBM binding z-score in [13] worked out at 0.664; in [14] it was 0.491; in experiment [15] it was 0.376; in experiment [16], 1.38; in experiment [17], 0.066; in experiment [18] it was 2.56. Moreover, the PBM binding z-score in [19] stood at 0.0354; in experiment [20] it was 2.15.
